Screens: PubChem, National Center for Advancing Translational Sciences (NCATS)
Compounds with a hit are over-represented: about 3.1% of the library has one in this group of screens.
Vif-APOBEC3F blk: inhibitors of Vif-A3F interaction | HeLa A3F-eYFP + Vif (tagged APOBEC3F with the HIV-1 protein that degrades it), YFP fluorescence increase | Potency, µM (doses to about 46.1 µM), for the others: at the highest dose activity, negative = active | hit rate 0.2% among 390,000; also: potency is read from the fitted curve at half-maximal effect; % of control where 0% means no effect; nearly all actives have a fitted effect of over 65% in size
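HeLa cells stably expressing A3F-eYFP plus Vif, plated and incubated overnight at 37 deg C, then exposed to compounds overnight at 37 deg C. Blocked degradation read as raised yellow fluorescence (Ex 488/Em 500-530).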
Vif-APOBEC3G blk: Vif-A3G binding inhibition; HeLa A3G-eYFP + Vif (tagged APOBEC3G with the HIV-1 protein that degrades it), YFP fluorescence, overnight; Potency, µM (doses to about 46.1 µM), without a hit: top-dose activity, negative = active, hits mostly inhibitors; hit rate 0.076% among 410,000; AID 602310; also: potency is read from the fitted curve at half-maximal effect; % is scaled to controls: 0 for no effect and ±100 for the full control effect; nearly all actives have a fitted effect of over 60% in size
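HeLa cells stably expressing Vif and C-terminally eYFP-tagged A3G, seeded overnight at 37 deg C, then exposed to compound by pintool overnight at 37 deg C. Rise in yellow fluorescence (Ex 488/Em 500-530, Acumen) marks blocked Vif-driven A3G degradation.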
PLK1 PBD inh: inhibitors of human PLK1 polo-box domain binding | P53350 | Plk1 PBD binding of FITC phosphopeptide, fluorescence polarization | Potency, µM, without a hit: max response, negative = inhibition, hits mostly inhibitors | hit rate 2.8% among 360,000; also: potency is read from the fitted curve at half-maximal effect; series mostly up to about 57 µM; % is scaled to controls: 0 for no effect and ±100 for the full control effect; nearly all actives have a fitted effect of over 65% in size
Target sequence (P53350 whole entry, looked up, the tested form may be a part): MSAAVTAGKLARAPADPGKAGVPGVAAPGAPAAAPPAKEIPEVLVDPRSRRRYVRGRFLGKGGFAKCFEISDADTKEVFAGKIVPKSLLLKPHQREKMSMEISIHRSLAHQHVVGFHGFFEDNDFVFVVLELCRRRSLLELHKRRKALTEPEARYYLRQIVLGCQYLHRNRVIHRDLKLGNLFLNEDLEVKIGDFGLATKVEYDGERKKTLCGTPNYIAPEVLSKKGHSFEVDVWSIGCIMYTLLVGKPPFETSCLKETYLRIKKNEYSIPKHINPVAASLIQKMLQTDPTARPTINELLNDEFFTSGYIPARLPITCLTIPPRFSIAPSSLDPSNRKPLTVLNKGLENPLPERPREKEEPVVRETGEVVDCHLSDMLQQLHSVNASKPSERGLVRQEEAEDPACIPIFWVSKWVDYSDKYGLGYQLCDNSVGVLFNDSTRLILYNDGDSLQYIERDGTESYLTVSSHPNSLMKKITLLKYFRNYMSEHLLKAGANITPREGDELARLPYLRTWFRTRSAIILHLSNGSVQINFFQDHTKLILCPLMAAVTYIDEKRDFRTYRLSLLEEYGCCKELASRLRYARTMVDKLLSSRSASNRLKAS
VDR inh: vitamin D3 receptor (human) inhibition; P11473; VDR-SRC2-3 peptide fluorescence polarization, 2 h; Potency, µM, for inactives: max response, negative = inhibition, most hits filed as inhibitors; hit rate 0.93% among 400,000; AID 504847; also: potency is read from the fitted curve at half-maximal effect; % is scaled to controls: 0 for no effect and ±100 for the full control effect
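FP read-out; VDR + SRC2-3 coactivator peptide; 23 nl compound by pintool; 2 h RT incubation; reagents held at 4 deg C, protected from light.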
TSHR antagonist: blocks TSH signaling through the human TSH receptor; activity change, negative = inhibition, % at 11.5 µM; P16473; TSHR-expressing cells, TSH-stimulated cAMP HTRF, 2 h; stronger effect = lower value; hit rate 0.2% among 330,000; AID 504810;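 active = activity change below a set negative limit, meaning inhibition stronger than a set level, cut at about -70% in these data; inconclusive = activity change between two set negative limits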; also: % is scaled to controls: 0 for no effect and ±100 for the full control effect
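Inhibition of cAMP made by TSHR-expressing cells under TSH stimulation (4nM final, EC80; 2 h, 37 deg C) is quantified with a one-step lysis HTRF kit, anti-cAMP cryptate versus cAMP-d2.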
* = called active by the depositor; ? = inconclusive; / = not tested or not shown. Unless noted, calls follow the shape of the dose curve; as a rule, active = well fitted curve in the direction sought with a large enough effect; inconclusive = small, poorly fitted or top-dose-only effect, or another doubt; inactive = no such curve, though single readings can be large; an effect the other way counts as inactive or inconclusive.

SMILES	Vif-APOBEC3F blk	Vif-APOBEC3G blk	PLK1 PBD inh	VDR inh	TSHR antagonist
COc1ccc(CC(=O)Nc2cccc(-c3nnc(-c4ccc(C)cc4)o3)c2)cc1OC	-7.3%	-4.2%	-3.5%	-3.4%	-48.0
C[C@@H](/C=C/c1ccc2ccccc2c1)C1COC(=O)C[C@H]1O (stereo not given in full)	/	-1.2%	/	-13.2%	/
CCC[C@H]1C[C@H](C(=O)NC(C(C)Cl)C2O[C@@H](SC)C(OP(=O)(O)O)[C@@H](O)[C@@H]2O)N(C)C1 (stereo not given in full)	/	/	/	-16.0%	/
CC(C)C(=O)c1cn(CC(=O)NCc2ccc3c(c2)OCO3)c2ccccc12	4.8%	-0.1%	23.8µM*	-23.3%	0.8
Cc1ccc(C(=O)Nc2cccc(C(=O)OCc3cc(=O)n4c5c(sc4n3)CCCC5)c2)cc1	-5.8%	-0.2%	/	5.6%	/
Cc1cc(C)c(-n2[nH]nnc2=S)c(C)c1	0.8%	1.6%	29.9µM*	-22.5%	1.3
CCc1ccc2oc(-c3cc(NC(=O)COc4ccc(C)cc4)ccc3O)nc2c1	/	-0.2%	/	/	/
Cc1ccccc1OCC(=O)NN1Cc2ccccc2C1=N	0.7%	-4.4%	26.7µM*	-11.0%	19.0
COc1ccc2c(c1)C(=O)[C@@H](OC(=O)NS(=O)(=O)c1ccc(C)cc1)[C@H](c1ccc(OC)c(Br)c1)O2	/	/	/	2.9%	/
Oc1[nH]c2ccccc2c1N=Nc1c(F)c(F)c(Cl)c(F)c1F	-15.4%	-2.7%	-4.3%	-14.6%	-2.3
CC(C)c1nnc(NC(=O)CS(=O)(=O)Cc2ccccc2)s1	11.9%	1.7%	26.7µM*	-4.9%	20.0
Cc1ccccc1N1CCN(C(=O)c2cc(-c3ccccc3)nc3c2cnn3C(C)C)CC1	5.6%	2.3%	-2.8%	/	/
CCCc1ccc(OC(C)c2nc(-c3ccc(-n4cccc4)cc3)no2)cc1 (stereo not given)	/	/	/	-9.8%	/
Fc1ccc(Nc2ncncc2-c2ccoc2)cc1	/	/	/	31.6µM*	/
C=C1CCN(C(C)C(=O)OCc2ccc(C)cc2)S(=O)(=O)c2ccccc21 (stereo not given)	/	2.3%	/	-4.2%	/
O=C(O)CCCNc1cc(N2CCN(C3CCCCC3)CC2)c2noc3c2c1C(=O)c1ccccc1-3	2.8%	-0.6%	/	?	/
CC(C)(C)NC(=O)[C@H]1CN(Cc2cccnc2)CCN1C[C@@H](O)C[C@@H](Cc1ccccc1)C(=O)N[C@H]1c2ccccc2C[C@H]1O	/	/	/	-5.7%	/
Cc1c(C(=O)N2CCCCC2)c(S(=O)(=O)NCc2ccc(Cl)cc2)c(C)n1C	-0.7%	0.8%	23.8µM*	?	-5.7
CC(=O)Nc1sc2c(c1-c1nc3ccccc3s1)CN(C(C)C)CC2	10µM*	12.6µM*	/	6.8%	2.4
CCCCCCCCCC[n+]1cc(Br)cc(Br)c1	/	-8.8%	/	/	/
COc1ccc(-c2nc3cnc(N4CCNCC4)nc3n(Cc3cccs3)c2=O)cc1	/	/	/	72.4%	/
CN(C)c1cccc(C(=O)NCc2ccc(Cl)cc2)c1	-2.7%	-9.4%	18.9µM*	-11.0%	-9.2
